# Source: the supplement of paper PMC12494721
# Structures can show the parent of a compound that is named as a salt.
# System: Escherichia coli IAI1
# Experiment: growth (OD595) fold change vs plate DMSO controls (fold change (ratio)); higher = more growth
# Details: incubation time: 27 h, anaerobic, 37 °C
# Outline: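 Growth is the fold change relative to the median of plate DMSO controls. Readings came from anaerobic mGAM cultures in 96-well plates grown for 27 h at 37 °C and read at 595 nm. They were blank-subtracted, corrected for compound background with 20 µM compound solutions in water, and converted to OD with a calibration factor of 5. Values are means of 2 biological replicates, and fold changes above 1.5 were set to NA.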
row,Structure (SMILES),growth
1,c1ccc2cc3c(ccc4ccccc43)cc2c1 [Benz[a]anthracene] (20 µM),0.981
2,CC1=C(C(=O)O)N2C(=O)[C@@H](NC(=O)[C@H](N)c3ccccc3)[C@H]2SC1 [Cephalexin monohydrate] (20 µM),0.985
3,CNc1ncnc2c1ncn2[C@@H]1O[C@H](CO)[C@@H](O)[C@H]1O [N6-methyladenosine] (20 µM),0.994
4,Cn1nnc2c(C(N)=O)ncn2c1=O [Temozolomide] (20 µM),0.982
5,CN[C@@H]1[C@H](O[C@H]2[C@H](O[C@H]3[C@H](O)[C@@H](O)[C@H](N=C(N)N)[C@@H](O)[C@@H]3N=C(N)N)O[C@@H](C)[C@]2(O)C=O)O[C@@H](CO)[C@H](O)[C@H]1O [Streptomycin sulfate] (20 µM),0.989
6,CC(C)Oc1ccc2c(=O)c(-c3ccccc3)coc2c1 [Ipriflavone] (20 µM),1.01
7,CC[C@@H]1C(=O)OC[C@@H]1Cc1cncn1C [Pilocarpine nitrate] (20 µM),1
8,COC(=O)[C@@H]1[C@H]2C[C@H]3c4[nH]c5ccccc5c4CCN3C[C@@H]2CC[C@@H]1O [Yohimbine hydrochloride] (20 µM),1.06
9,CC(=O)N1CCN(c2ccc(OCC3COC(Cn4ccnc4)(c4ccc(Cl)cc4Cl)O3)cc2)CC1 (stereo unspecified) [Ketoconazole] (20 µM),0.988
10,CN1C(C(=O)Nc2ccccn2)=C(O)c2ccccc2S1(=O)=O [Piroxicam] (20 µM),1.03
11,NS(=O)(=O)c1cc2c(cc1Cl)NC(Cc1ccccc1)NS2(=O)=O (stereo unspecified) [Benzylhydrochlorothiazide] (20 µM),1.05
